Values joined by “and” are separate entries in the source; they are usually repeats but may differ in a detail not shown here. Equal values may be shown once. Inconclusive results are not listed. Where a structure was tested more than once in an assay, its records may differ in their call. Active and inactive are the calls of the source. Unless noted, calls come from the whole dose curve; as a rule, active = well fitted curve in the direction sought with a large enough effect in the repeat runs; inconclusive = weak or mixed curves; inactive = no such curve, though single readings can be large; an effect the other way counts as inactive or inconclusive.
Legend:
[1] = molecular target: Estrogen receptor (Homo sapiens) (UniProt P03372); assay: qHTS assay to identify small molecule antagonists of the estrogen receptor alpha (ER-alpha) signaling pathway using the BG1 cell line in the presence of 0.1 nM 17-beta-estradiol (AID 1259244); note: nearly all actives have a fitted effect of over 50% in size
In short: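 VM7Luc4E2 cells (endogenous full-length ER-alpha, 4×ERE-luciferase), kept 5 days in phenol red-free, charcoal-stripped FBS medium; 4,000 cells/well. Compounds added with 0.1 nM (final) 17beta-estradiol, 22 hr at 37C; luminescence read with ONE-Glo after 30 min.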

[2] = qHTS assay to identify small molecule HDAC inhibitors (AID 1259364); note: nearly all actives have a fitted effect of over 45% in size; note: potency is the fitted concentration of half-maximal effect
In short: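 Wild-type HCT-116 cells, plated overnight at 37 C, exposed to compounds 2 hr at 37 C; luminogenic HDAC-Glo substrate then added 30 min at room temperature. Luminescence reports relative endogenous class I/II HDAC activity.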

[3] = qHTS assay to identify small molecule antagonists of the sonic hedgehog signaling (Shh) pathway - cell viability counter screen (AID 1259367); note: nearly all actives have a fitted effect of over 55% in size; note: potency is the fitted concentration of half-maximal effect
In short: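 NIH/3T3-derived Gli1-Luc reporter cells, 2,000/well, plated 4 hr before compound addition, then stimulated with conditioned medium for 24 hr at 37C. Viability measured in the same wells by CellTiter-Fluor fluorescence, reagent added at 23 hr for 1 hr.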

[4] = qHTS assay to identify small molecule agonists of the sonic hedgehog signaling (Shh) pathway (AID 1259368; calls by dose curve;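 note: NIH/3T3-derived 3T3Gli1-Luc cells carrying a stable Gli1-driven firefly luciferase reporter; series mostly up to about 92 µM; nearly all actives have a fitted effect of over 15% in size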)
In short: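 NIH/3T3-derived 3T3Gli1-Luc cells with stably integrated Gli1-driven firefly luciferase, 2,000 cells/well, compounds added after 4 hr. Incubated 24 hr at 37C, 5% CO2; luminescence read after 30 min with luciferase reagent at room temperature.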

[5] = qHTS assay to identify small molecule antagonists of the sonic hedgehog signaling (Shh) pathway (AID 1259369; calls by dose curve; note: nearly all actives have a fitted effect of over 45% in size; note: potency is the fitted concentration of half-maximal effect)
In short: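 NIH/3T3-derived Gli1-Luc reporter cells plated 4 h, dosed with compound, then stimulated with conditioned medium for 24 h at 37 C. Firefly luciferase luminescence read after 30 min with detection reagent at room temperature.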

[6] = molecular target: Estrogen receptor beta (Homo sapiens) (UniProt Q92731); assay: qHTS assay to identify small molecule agonists of the estrogen receptor beta (ER-beta) signaling pathway (AID 1259377; active = well fitted activation curve with a large enough effect in the signal ratio in the repeat runs, not every such curve was filed as active; the % refers to the signal ratio; note: potency is the fitted concentration of half-maximal effect)
In short: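 In HEK293T cells bearing a UAS-beta-lactamase reporter under ER-beta control, DMSO-delivered compounds were incubated for 16 hr at 37C. Activity was detected as fluorescence 2 hours after LiveBLAzer B/G FRET substrate addition.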

[7] = molecular target: Estrogen receptor beta (Homo sapiens) (UniProt Q92731); assay: qHTS assay to identify small molecule antagonists of the estrogen receptor beta (ER-beta) signaling pathway (AID 1259378; active = well fitted inhibition curve with a large enough effect in the signal ratio in the repeat runs, not every such curve was filed as active; the % refers to the signal ratio)
In short: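 ER-beta-UAS-bla HEK293T cells in 2% charcoal-stripped FBS medium treated with compound plus 1nM final 17-beta-estradiol for 16 hr at 37C. Beta-lactamase reporter read by FRET substrate fluorescence after 2 hours at room temperature.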

[8] = qHTS assay to identify small molecule agonists of the androgen receptor (AR) signaling pathway in the presence of an antagonist - cell viability counter screen (AID 1259379);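 note: MDA-kb2 human breast cancer cells carrying an MMTV luciferase reporter; series mostly up to about 92 µM; nearly all actives have a fitted effect of over 25% in size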
In short: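 MDA-kb2 cells (MMTV-luciferase, AR/GR), 3,000/well, 5 h attachment, then 3.0 µM nilutamide (final) and compounds at 15 concentrations. Viability by CellTiter-Fluor fluorescence after 16 h at 37 °C, 0% CO2, in the reporter wells.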

[9] = qHTS assay to identify small molecule agonists of the estrogen receptor beta (ER-beta) signaling pathway - cell viability counter screen (AID 1259380); note: nearly all actives have a fitted effect of over 30% in size
In short: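 ER-beta-UAS-bla HEK293T cells in medium with 2% charcoal-stripped FBS, pre-incubated 6 hr, then treated 16 hr at 37C. Cytotoxicity read in the same wells by CellTiter-Glo luminescence after 30 min at room temperature.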

[10] = qHTS assay to identify small molecule antagonists of the estrogen receptor beta (ER-beta) signaling pathway - cell viability counter screen (AID 1259382); note: series mostly up to about 92 µM; nearly all actives have a fitted effect of over 55% in size
In short: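 ER-beta-UAS-bla HEK293T cells in 2% charcoal-stripped FBS medium, treated with compound plus 1 nM 17-beta-estradiol for 16 h at 37C. Viability read by CellTiter-Glo luminescence after 30 min at room temperature in the same wells.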

[11] = molecular target: Estrogen receptor (Homo sapiens) (UniProt P03372); assay: qHTS assay to identify small molecule agonists of the estrogen receptor alpha (ER-alpha) signaling pathway in the presence of an antagonist (AID 1259383; calls by dose curve; note: nearly all actives have a fitted effect of over 15% in size; note: potency is the fitted concentration of half-maximal effect; for activation: top concentration of the series differs between compounds)
In short: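 VM7Luc4E2 cells express endogenous full-length ER-alpha with an ERE-luciferase reporter and were hormone-deprived for 5 days. Compounds at 15 concentrations were added with 10.0nM ICI-182,780 for 22hr at 37C. Luminescence was read with ONE-Glo.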

[12] = qHTS assay to identify small molecule agonists or antagonists of the thyroid stimulating hormone receptor (TSHR) signaling pathway - wild type cell line counter screen (AID 1259384; calls by dose curve)
In short: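 Wild-type Hek293 cells, 800/well, 18 h at 37C, then compound with Ro20-1724 for 30 min RT. cAMP by HTRF (cAMP-d2/anti-cAMP cryptate), 1 h RT, fluorescence read. 15 concentrations, triplicates.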

[13] = molecular target: Thyrotropin receptor (Homo sapiens) (UniProt P16473); assay: qHTS assay to identify small molecule antagonists of the thyroid stimulating hormone receptor (TSHR) signaling pathway (AID 1259385; calls by dose curve; note: nearly all actives have a fitted effect of over 20% in size)
In short: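 TSHR-HEK293 cells (800/well) plated 18 h, then compounds with Ro20-1724 and TSH at 1.5 ng/mL final, 30 min at room temperature. cAMP quantified by HTRF (cAMP-d2/anti-cAMP-cryptate, 1 h); 15 concentrations in triplicate.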

[14] = qHTS assay to identify small molecule agonists of the estrogen receptor alpha (ER-alpha) signaling pathway in the presence of an antagonist - cell viability counter screen (AID 1259386);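 note: series mostly up to about 92 µM; cells exposed to compounds for 22 h at 37 °C before the viability read; nearly all actives have a fitted effect of over 30% in size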
In short: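 Cell viability in VM7Luc4E2 cells (endogenous full-length ER-alpha) measured by CellTiter-Fluor fluorescence in the same wells as the luciferase screen. Cells pre-cultured 5 days in charcoal-stripped serum, then treated 22 h with compounds at 15 concentrations plus 10.0nM ICI-182,780.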

[15] = molecular target: Progesterone receptor (Homo sapiens) (UniProt P06401); assay: qHTS assay to identify small molecule agonists of the progesterone receptor (PR) signaling pathway (AID 1346784; calls by dose curve; note: nearly all actives have a fitted effect of over 30% in size)
In short: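 Using charcoal-stripped serum (2%) to limit endogenous steroids, PR-UAS-bla HEK 293T cells received compounds for 16 hr at 37C after 6 hr plating; beta-lactamase FRET fluorescence was recorded following 2 hr substrate loading at room temperature.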

[16] = qHTS assay to identify small molecule agonists of the sonic hedgehog signaling (Shh) pathway - cell viability counter screen (AID 1259366); note: nearly all actives have a fitted effect of over 50% in size; note: potency is the fitted concentration of half-maximal effect
In short: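 After a 4hr attachment at 37C, NIH/3T3 cells bearing an integrated Gli1-driven luciferase reporter were dosed with compounds. Treatment lasted 24hr, with the final hour including CellTiter-Fluor for a fluorescence viability measurement.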

[17] = molecular target: Progesterone receptor (Homo sapiens) (UniProt P06401); assay: qHTS assay to identify small molecule antagonists of the progesterone receptor (PR) signaling pathway (AID 1346795; active = well fitted inhibition curve with a large enough effect in the signal ratio in the repeat runs, not every such curve was filed as active; the % refers to the signal ratio; note: potency is the fitted concentration of half-maximal effect)
In short: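 Inhibition of R5020-induced (1 nM final) beta-lactamase reporter signal in PR-UAS-bla HEK293T cells was scored by FRET fluorescence after overnight (16 hr) compound treatment.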

[18] = qHTS assay to identify small molecule HDAC inhibitors - cell viability counter screen (AID 1259365); note: series mostly up to about 92 µM; nearly all actives have a fitted effect of over 50% in size
In short: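 Following a 2hr exposure of overnight-plated wild-type HCT-116 cells to DMSO-delivered compounds, CellTiter-Glo was added and luminescence recorded after 30min at room temperature.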

[19] = molecular target: Androgen receptor (Homo sapiens) (UniProt P10275); assay: qHTS assay to identify small molecule agonists of the androgen receptor (AR) signaling pathway in the presence of an antagonist (AID 1259381; calls by dose curve; note: nearly all actives have a fitted effect of over 15% in size)
In short: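 MDA-kb2 cells carrying MMTV-luciferase (AR/GR responsive), 3,000 cells/well, co-treated with 3.0 uM nilutamide final. Compounds at 15 concentrations, 16 hr at 37C without CO2. Luciferase luminescence read after 30 min with ONE-Glo.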

Measured: Potency

Sequence of Progesterone receptor (Homo sapiens) (P06401 whole entry, looked up): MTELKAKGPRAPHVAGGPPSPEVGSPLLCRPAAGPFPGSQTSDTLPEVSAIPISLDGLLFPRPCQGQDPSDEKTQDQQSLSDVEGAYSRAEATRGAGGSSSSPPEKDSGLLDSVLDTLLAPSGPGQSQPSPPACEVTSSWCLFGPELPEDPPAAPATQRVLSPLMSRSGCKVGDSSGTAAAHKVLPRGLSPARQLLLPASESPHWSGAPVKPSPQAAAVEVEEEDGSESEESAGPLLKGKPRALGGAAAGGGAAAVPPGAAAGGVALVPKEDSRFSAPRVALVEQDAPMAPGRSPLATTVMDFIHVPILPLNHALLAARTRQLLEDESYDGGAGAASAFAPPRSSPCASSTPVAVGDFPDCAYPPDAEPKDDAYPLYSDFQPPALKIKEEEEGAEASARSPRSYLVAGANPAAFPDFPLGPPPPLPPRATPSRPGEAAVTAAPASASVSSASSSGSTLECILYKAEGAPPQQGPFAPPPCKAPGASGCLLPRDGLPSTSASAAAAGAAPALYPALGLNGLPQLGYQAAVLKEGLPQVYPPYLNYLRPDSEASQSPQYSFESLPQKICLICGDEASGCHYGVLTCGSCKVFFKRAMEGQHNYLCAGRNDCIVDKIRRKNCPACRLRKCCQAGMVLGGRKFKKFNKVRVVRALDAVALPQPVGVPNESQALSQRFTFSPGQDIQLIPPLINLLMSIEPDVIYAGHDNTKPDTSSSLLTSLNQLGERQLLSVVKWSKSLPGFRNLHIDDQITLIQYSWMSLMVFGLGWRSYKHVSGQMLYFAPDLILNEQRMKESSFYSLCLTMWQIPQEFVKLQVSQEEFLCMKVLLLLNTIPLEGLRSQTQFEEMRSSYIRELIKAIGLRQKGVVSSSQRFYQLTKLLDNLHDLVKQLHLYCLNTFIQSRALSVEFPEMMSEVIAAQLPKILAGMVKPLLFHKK
Sequence of Thyrotropin receptor (Homo sapiens) (P16473 whole entry, looked up): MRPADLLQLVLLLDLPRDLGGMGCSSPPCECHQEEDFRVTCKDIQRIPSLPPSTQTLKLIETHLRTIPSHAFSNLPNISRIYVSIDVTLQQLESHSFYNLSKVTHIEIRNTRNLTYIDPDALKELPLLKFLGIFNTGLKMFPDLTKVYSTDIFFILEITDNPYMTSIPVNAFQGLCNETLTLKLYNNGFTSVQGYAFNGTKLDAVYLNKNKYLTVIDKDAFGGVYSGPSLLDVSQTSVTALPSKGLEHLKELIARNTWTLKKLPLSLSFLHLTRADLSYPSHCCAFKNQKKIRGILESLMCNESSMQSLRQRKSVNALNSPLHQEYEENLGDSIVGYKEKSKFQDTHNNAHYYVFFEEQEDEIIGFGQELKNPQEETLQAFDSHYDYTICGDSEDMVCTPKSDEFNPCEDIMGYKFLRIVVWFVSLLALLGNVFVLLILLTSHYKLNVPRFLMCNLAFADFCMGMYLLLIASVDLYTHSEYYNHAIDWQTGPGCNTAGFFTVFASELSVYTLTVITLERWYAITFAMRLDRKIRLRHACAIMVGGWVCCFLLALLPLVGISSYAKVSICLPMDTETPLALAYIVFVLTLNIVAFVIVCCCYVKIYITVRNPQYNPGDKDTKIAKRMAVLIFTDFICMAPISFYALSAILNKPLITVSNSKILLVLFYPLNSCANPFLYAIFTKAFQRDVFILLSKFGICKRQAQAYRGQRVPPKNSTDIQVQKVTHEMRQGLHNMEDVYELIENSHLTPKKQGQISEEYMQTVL
Sequence of Estrogen receptor beta (Homo sapiens) (Q92731 whole entry, looked up): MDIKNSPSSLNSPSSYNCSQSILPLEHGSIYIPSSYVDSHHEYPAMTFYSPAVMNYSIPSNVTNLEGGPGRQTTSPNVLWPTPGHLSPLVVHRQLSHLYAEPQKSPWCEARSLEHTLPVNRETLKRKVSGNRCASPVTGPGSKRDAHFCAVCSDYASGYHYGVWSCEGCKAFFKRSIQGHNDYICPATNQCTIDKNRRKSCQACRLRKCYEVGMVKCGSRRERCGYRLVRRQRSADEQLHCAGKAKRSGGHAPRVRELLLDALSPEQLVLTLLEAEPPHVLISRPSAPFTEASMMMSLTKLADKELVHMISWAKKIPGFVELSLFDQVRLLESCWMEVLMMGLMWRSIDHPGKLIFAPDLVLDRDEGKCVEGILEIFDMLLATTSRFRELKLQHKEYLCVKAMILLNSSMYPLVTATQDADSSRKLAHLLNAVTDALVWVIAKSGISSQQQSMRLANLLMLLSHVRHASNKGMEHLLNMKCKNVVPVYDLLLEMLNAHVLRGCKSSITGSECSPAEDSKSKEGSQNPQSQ
Sequence of Estrogen receptor (Homo sapiens) (P03372 whole entry, looked up): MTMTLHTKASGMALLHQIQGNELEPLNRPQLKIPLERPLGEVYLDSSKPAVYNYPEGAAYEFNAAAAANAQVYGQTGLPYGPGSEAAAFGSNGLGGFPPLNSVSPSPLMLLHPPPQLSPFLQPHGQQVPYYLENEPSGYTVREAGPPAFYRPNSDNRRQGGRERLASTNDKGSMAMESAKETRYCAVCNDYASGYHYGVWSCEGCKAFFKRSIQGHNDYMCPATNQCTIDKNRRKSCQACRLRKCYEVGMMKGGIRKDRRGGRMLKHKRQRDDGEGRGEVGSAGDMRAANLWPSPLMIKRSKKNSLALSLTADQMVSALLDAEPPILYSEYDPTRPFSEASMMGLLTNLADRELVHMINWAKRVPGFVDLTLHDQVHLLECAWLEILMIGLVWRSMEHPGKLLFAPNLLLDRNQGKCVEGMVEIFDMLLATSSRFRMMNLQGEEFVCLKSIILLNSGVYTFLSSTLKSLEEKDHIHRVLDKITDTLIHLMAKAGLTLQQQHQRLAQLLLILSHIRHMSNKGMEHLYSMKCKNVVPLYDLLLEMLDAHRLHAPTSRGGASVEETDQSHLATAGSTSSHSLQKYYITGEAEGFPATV
Sequence of Androgen receptor (Homo sapiens) (P10275 whole entry, looked up): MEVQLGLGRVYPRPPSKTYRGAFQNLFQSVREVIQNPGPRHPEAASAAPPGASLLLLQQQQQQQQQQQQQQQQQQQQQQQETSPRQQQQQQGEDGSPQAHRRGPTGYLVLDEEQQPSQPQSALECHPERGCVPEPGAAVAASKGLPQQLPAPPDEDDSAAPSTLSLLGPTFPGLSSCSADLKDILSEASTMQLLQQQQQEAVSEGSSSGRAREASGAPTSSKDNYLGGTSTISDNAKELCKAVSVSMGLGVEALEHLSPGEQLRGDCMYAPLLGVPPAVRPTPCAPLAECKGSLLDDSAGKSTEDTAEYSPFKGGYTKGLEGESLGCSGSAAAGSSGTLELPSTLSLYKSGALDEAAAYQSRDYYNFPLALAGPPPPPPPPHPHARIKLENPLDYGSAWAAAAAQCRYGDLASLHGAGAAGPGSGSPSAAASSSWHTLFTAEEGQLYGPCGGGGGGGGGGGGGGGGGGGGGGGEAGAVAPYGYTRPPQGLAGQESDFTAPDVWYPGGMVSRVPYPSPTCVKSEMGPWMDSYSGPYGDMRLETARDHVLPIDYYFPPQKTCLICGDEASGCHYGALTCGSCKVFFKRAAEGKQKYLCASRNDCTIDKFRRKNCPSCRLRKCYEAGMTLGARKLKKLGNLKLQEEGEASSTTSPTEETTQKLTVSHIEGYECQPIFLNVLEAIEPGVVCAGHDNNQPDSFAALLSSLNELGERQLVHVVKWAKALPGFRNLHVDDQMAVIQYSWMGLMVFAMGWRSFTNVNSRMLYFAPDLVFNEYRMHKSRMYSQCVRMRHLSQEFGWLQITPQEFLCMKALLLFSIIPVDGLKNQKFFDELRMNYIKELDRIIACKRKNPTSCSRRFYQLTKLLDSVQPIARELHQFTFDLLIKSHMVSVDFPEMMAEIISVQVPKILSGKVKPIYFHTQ

CC(C)OC(=O)Nc1cccc(Cl)c1
active: [2] 15.1 µM and 13.7 µM
not listed: [16] | [17] | [18] | [19]
inactive: all other assays above

O=S(=O)(c1ccc(O)cc1)c1ccc(O)cc1
active: [5] 34.4 µM | [6] 4.35 µM and 4.33 µM | [11] 54.5 µM
not listed: [12] | [13] | [18] | [19]
inactive: all other assays above

CCCCCOC(=O)c1ccccc1C(=O)OCCCCC
not listed: [2] | [17] | [19]
inactive: all other assays above

CC(C)NC(=O)N1CC(=O)N(c2cc(Cl)cc(Cl)c2)C1=O
active: [5] 10.9 µM
48.6 µM (active) and inactive: [16]
inactive: [1] | [4] | [8] | [10] | [11] | [12] | [13] | [14] | [15]
54.5 µM (active) and inactive: [3]

COC(=O)NC(=S)Nc1ccccc1NC(=S)NC(=O)OC
not listed: [2] | [9] | [18] | [19]
inactive: all other assays above

CC(=O)C=C(C)C
not listed: [2] | [4] | [5] | [6] | [7] | [18] | [19]
inactive: all other assays above

CC(C#N)CCC#N (stereo unspecified)
not listed: [2] | [19]
inactive: all other assays above

Nc1c(Cl)c(Cl)nc(C(=O)O)c1Cl
not listed: [9] | [18] | [19]
inactive: all other assays above

CCN(CC)c1ccccc1
not listed: [2] | [4] | [9] | [12] | [13]
inactive: all other assays above

COP(N)(=O)SC (stereo unspecified)
not listed: [2] | [4] | [16] | [19]
inactive: all other assays above

CC(Oc1ccc(Cl)cc1Cl)C(=O)O (stereo unspecified)
not listed: [2] | [6] | [7] | [16] | [18] | [19]
inactive: all other assays above

Cc1ccc([N+](=O)[O-])cc1C
not listed: [2] | [4] | [16] | [19]
inactive: all other assays above

CCOP(=S)(OCC)Oc1cnc2ccccc2n1
active: [5] 27.3 µM
not listed: [2] | [4] | [16] | [19]
inactive: all other assays above

ClCc1cccnc1
not listed: [4] | [6] | [7] | [16] | [19]
inactive: all other assays above

CCOP(OCC)OCC
not listed: [6] | [7] | [9] | [12] | [13] | [18] | [19]
inactive: all other assays above

CC(C)(C)OOC(C)(C)C
not listed: [18] | [19]
inactive: all other assays above

CCNc1nc(NC(C)(C)C)nc(SC)n1
active: [5] 1.7 µM and 6.11 µM | [17] 47.9 µM
not listed: [2] | [19]
inactive: all other assays above

C1CN2CCN1CC2
not listed: [2] | [19]
inactive: all other assays above

CN=C=S
active: [5] 2.19 µM
not listed: [2] | [6] | [7] | [16] | [19]
inactive: all other assays above

Source: PubChem BioAssay (Tox21)
